How the values were obtained:
Assay type in all cases: functional
Plasmodium falciparum [1] = assay: GSK_TCMDC: Inhibition of Plasmodium falciparum 3D7 in whole red blood cells, using parasite LDH activity as an index of growth. Test compounds present at 2uM
Plasmodium falciparum [2] = assay: GSK_TCMDC: Inhibition of Plasmodium falciparum Dd2 in whole red blood cells, using parasite LDH activity as an index of growth. Test compounds present at 2uM
HepG2 = assay: GSK_TCMDC: Percent inhibition of human HepG2 cell line. Test compounds present at 10uM.

Compound | Inhibition (Plasmodium falciparum [1]) [%] | Inhibition (Plasmodium falciparum [2]) [%] | Inhibition (HepG2) [%]
S=c1nc(-c2ccccc2)n2ccsc2n1 | 95 | 0 | 3
Cc1nc(-c2cccc(C(F)(F)F)c2)n2nc(Nc3ccc(OCCN4CCCC4)cc3)ncc12 | 99 | 29 | 30
COC(=O)c1cccc(CNCc2cccc(-c3csc(-c4nc5ccccc5[nH]4)c3)c2)c1.O=C(O)C(F)(F)F | 100 | 44 | 0
COc1ccc2nccc([C@@H](O)CN3CCC(NC(=O)C(c4cccs4)N4CCN(c5ccc(F)cc5)CC4)CC3)c2c1 (stereo partly drawn) | 97 | 45 | 9
O=C(/C=C/c1ccsc1)N1CCC(CCN2CCC(c3c[nH]c4ccccc34)CC2)CC1 | 88 | 24 | 37
CC1CCN(c2nc(C(=O)NCCc3ccc(Cl)c(Cl)c3)c(C(C)C)s2)CC1.O=C(O)C(F)(F)F | 88 | 38 | 0
CCC(CC)C(CC(=O)NC(C)(C)CCc1ccccc1OC)Nc1ccc(C#N)c2ccccc12 (stereo not drawn) | 93 | 91 | 9
O=C(O)C(F)(F)F.Oc1ccc(CN2CCC(NCc3cccc(C(F)(F)F)c3)CC2)cc1 | 100 | 64 | 10
OC(c1cccc2ccccc12)C1CN(CCc2ccccc2)CCC1(O)c1ccccc1 (stereo not drawn) | 99 | 100 | 0
CC(C)(CN)c1nc(-c2ccc(Cl)c(O)c2)c(-c2ccnc(N)n2)[nH]1 | 95 | 95 | 34
CC(C)CC(NC(=O)c1cc2ccccc2s1)C(=O)N1CCCCCC1c1ccc(C(C)(C)C)cc1 (stereo not drawn) | 91 | 39 | 23

Source: ChEMBL document CHEMBL1157539, “Thousands of chemical starting points for antimalarial lead identification” (Nature, 2010)
